# According to PubChem BioAssay AID435022 (Sanford-Burnham Center for Chemical Genomics, 2010):
# About 1,100 (0.33%) of roughly 330,000 compounds were called active. Many of the other results were omitted from the sample, so actives are more common in it than they were. Unmarked numbers belong to inactive results. Rule as the data show it: active = inhibition above about 35%; inactive = the rest.
# Test: lowers stimulated NF-kB luciferase signal in 697 B cells – cell-based, luminescence, uHTS, B-cell NF-kB inhibitor project, primary screen (AID 435022)
# Conditions: 697 B-cell NF-kB luciferase reporter, PMA/ionomycin, 16 h; at 4 µM; stronger effect = higher value
row,Structure (SMILES),inhibition
1,Cc1[nH][nH]c(=O)c1C(c1ccc(-c2ccc(Cl)cc2)o1)c1c(C)[nH][nH]c1=O,15.2%
2,O=c1oc(-c2ccccc2NS(=O)(=O)c2ccc(Cl)cc2)nc2ccccc12,6.5%
3,COC(=O)c1ccc(C2C3=C(Nc4nnnn42)c2ccccc2OC3)cc1 (stereo unspecified),3.54%
4,C[C@@]12C(=O)N(c3cccc(Br)c3)C(=O)N1[C@H](c1ccc(Cl)cc1)[C@@H]1C(=O)N(C3CCCCC3)C(=O)[C@@H]12,-15.6%
5,COc1ccc(C(=O)n2nc(-c3ccc(Cl)cc3)nc2N)cc1OC,39.3% (active)
6,Cn1c(CCc2ccccc2)nnc1SCC(N)=O,-1.05%
7,C=CCC[C@@H](Cc1ccc(F)cc1)C(=O)O[C@H](CNC(=O)[C@H](CC=C)CC(=O)N(CCO)Cc1ccccc1)c1ccccc1,1.62%
8,Cc1c(Cl)cnc(NC(=O)COC(=O)C2CCCC2)c1Cl,2.7%
9,C=CCOc1ccc(/C=C2\SC(=S)N(CCC(=O)O)C2=O)cc1,62.4% (active)
10,O=C(CCCC(=O)N1CCN(c2cccc(Cl)c2)CC1)c1ccccc1,5.77%
11,Cn1c(=O)n(C)c2cc(C(=O)Nc3ccc(Br)cc3)ccc21,9.51%
12,COc1ccc(NC(=O)c2sccc2SCC#N)cc1,0.298%
13,COc1ccc(/C=C2\SC(=S)N(CCC(=O)Nc3ccccn3)C2=O)cc1OC,47.5% (active)
14,Cc1cnc(C(=O)Oc2cccc(Cl)c2Cl)cn1,9.86%
15,CC(=O)c1cnc(SCC(=O)O)nc1C,10%
16,CNc1ccc([N+](=O)[O-])cc1C(=O)O,-7.67%
17,CCCn1c(=NC(C)=O)c(C(=O)OCC)cc2c(=O)n3ccccc3nc21,4.14%
18,CCNC(=O)CCc1nc(-c2ccc(C(C)(C)C)cc2)no1,87.2% (active)
19,CC(NC(=S)Nc1ccc(OC(F)F)cc1)c1ccc(F)cc1 (stereo unspecified),2.48%
20,CC1=C(C(=O)OC2CCCCC2)C(c2cccnc2)n2ncnc2N1 (stereo unspecified),-21.7%
21,Cc1nc2ccccc2c(=O)n1-c1ccc(NS(=O)(=O)c2ccc(F)cc2F)cc1,1.55%

row,Structure (SMILES),inhibition
1,Cc1cccc(C(=O)Nc2ccc(Oc3cnccn3)cc2)c1,-6.59%
2,CCCNC(=O)c1ccc(N2CCC3(CC2)CC(c2cccc(Br)c2)=NO3)c(NC(=O)c2ccco2)c1,35.6% (active)
3,O=C(NOCc1ccccc1)c1cccc([N+](=O)[O-])c1,-12.3%
4,C=CCn1c(C)cc(C2=NNC(=NCC)SC2)c1C,37.3% (active)
5,O=C(O)CCn1c(O)c(C=C2N=c3ccccc3=N2)sc1=S,55.2% (active)
6,CN(C)c1ccc(-n2cccc2/C=N/n2cnnc2)cc1,-4.94%
7,COc1ccc(-c2cc(C(=O)NCCCN3CCOCC3)no2)cc1,28.1%
8,CC1CCCN(C(=O)CN2C(=O)c3ccccc3S2(=O)=O)C1 (stereo unspecified),-17.2%
9,Cc1ccccc1Cn1c2ccccc2c2cnn(CC(=O)NCc3ccco3)c(=O)c21,-4.9%
10,C=CCSc1nc(N)cc(=O)[nH]1,36.8% (active)
11,COc1cc(C(=O)NCc2nnc(SCC(=O)c3ccc(Cl)cc3)o2)cc(OC)c1OC,7.7%
12,CCn1c(O)c(N=NC(=O)c2cccc(S(=O)(=O)N3CCCCC3)c2)c2ccccc21,-4.54%
13,CN(C(=O)CC(NC(=O)c1ccccc1)(c1ccccc1)c1ccccc1)c1ccccc1,12%
14,Cc1cc(C)nc(N2CCC(C(=O)Nc3ccc4c(c3)OCCO4)CC2)n1,-5.99%
15,O=C(NCCCN1CCOCC1)c1cc(-c2cccc(O)c2)on1,14.1%
16,Cc1ccc(C)c(OCC(=O)NNC(=O)C2CCC2)c1,0.932%
17,CCOC(=O)CSc1nnc(CNC(=O)c2cccs2)n1-c1ccccc1,9.72%
18,COc1cc(/C=C2/SC(=S)N(Cc3ccccc3)C2=O)cc(OC)c1O,18.2%
19,CC1CCN(S(=O)(=O)c2ccc3c(c2)n(C)c(=O)n3C)CC1,7.77%
20,COc1cc2c(cc1OC)CN(C(=O)c1ccc(S(=O)(=O)N3CCCCCC3)cc1)CC2,22.3%
21,COc1ccc(CNC(=O)C2CCN(S(C)(=O)=O)CC2)cc1,3.89%

row,Structure (SMILES),inhibition
1,Cc1ccccc1C(=O)NNC(=O)CN1C(=O)c2ccccc2C1=O,8.67%
2,COc1ccc(NC(=O)CSc2nc(SC)ns2)c(OC)c1,-40%
3,CCc1ccnc(NC(=O)Nc2ccc(OCc3ccccc3)cc2)c1,6.55%
4,COc1ccc(CNC(=O)C2CCC(CNc3c(N4CCOCC4)c(=O)c3=O)CC2)cc1 (stereo unspecified),-4.3%
5,CCOc1ccc(C(C)NC(=O)CN2C(=O)NC3(CCCCC3)C2=O)cc1OCC (stereo unspecified),-6.42%
6,O=C(O)C1=C[C@H](c2cccs2)C[C@H](OCCCCO)O1,27.6%
7,CCCCCCCCCCOC(=O)C[N+](C)(C)CC1CCCCC1O (stereo unspecified),10.5%
8,CCOc1ccc(C(=O)Nc2cc(Cl)ccc2-n2cncn2)cc1OC,14%
9,CCc1ccc(CNC(=O)CCc2nc(-c3cccs3)no2)cc1,-6.74%
10,CC(C)(C)c1ccc(OC2=CS(=O)(=O)c3ccccc32)cc1,-29.9%
11,O=C1c2ccccc2S(=O)(=O)N1Cc1c(F)cccc1Cl,-1.55%
12,O=C(OCCO)c1cc(Cl)c(C(=O)OCCO)cc1Cl,19.5%
13,O=C(Nc1ccc(C(F)(F)F)cc1)c1cccc(-n2cnnn2)c1,-26.7%
14,O=C(NC(Nc1nc2ccc([N+](=O)[O-])cc2s1)(C(F)(F)F)C(F)(F)F)c1ccccc1,99.5% (active)
15,Clc1ccc(C[n+]2cc(-c3ccccc3)n3c2CCC3)cc1,-17.7%
16,CCCc1nc2c(C)cc(-c3nc4ccccc4n3C)cc2n1Cc1ccc(-c2ccccc2C(=O)O)cc1,44.7% (active)
17,O=C(NCc1ccccc1CN1CCCC1)C1CCN(S(=O)(=O)c2ccc(Cl)cc2)CC1,-7.16%
18,CCCNC(=O)c1ccc(N2CCC3(CC2)CC(c2ccc(Cl)cc2)=NO3)c([N+](=O)[O-])c1,-1.96%
19,O=C(Nc1cccnc1)c1cc([N+](=O)[O-])ccc1Cl,12.2%
